Structures can show the parent of a compound that is named as a salt.

The experiment has as its system Saccharomyces cerevisiae. In words: fraction of cells in G1 phase (DNA content, flow cytometry); higher = more cells with unreplicated DNA (G1 delay). The note with it: temperature: 30 C; YPD; JTY2953 pdr5 snq2 (sensitized); drug added to: cultures diluted from stationary phase; 6-7 h. Summed up: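 S. cerevisiae in YPD at 30°C was treated with library drugs, with DMSO-only wells as reference. Sensitized JTY2953 cultures diluted 1∶200 from overnight received a final 20 µg/ml and were fixed after 6–7 h; other runs dosed dividing JTY2953 (fixed 6 h later) or BY4741 (4.33 h later). Ethanol-fixed cells were stained with SYTOX Green and 10,000 events read by flow cytometry. G1 fraction is the Dean-Jett-Fox G1 peak area over G1 plus G2/M areas.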
On the technique in general: In flow cytometry, cells or beads pass a laser one at a time.
For `Cc1c(O)cccc1C(=O)N[C@@H](CSc1ccccc1)[C@H](O)CN1C[C@H]2CCCC[C@H]2C[C@H]1C(=O)NC(C)(C)C` [Nelfinavir Mesylate] (30.1249 µM), the “fraction of cells in G1 phase” value was determined as 0.487.

In the case of `C[C@H]1C[C@@H]2[C@H]([C@@H](O)C[C@@]3(C)[C@H]2CC[C@]3(O)C(=O)CO)[C@@]2(C)C=CC(=O)C=C12` [Methylprednisolone] (53.4072 µM), the “fraction of cells in G1 phase” value was determined as 0.481.

As to `COC(=O)C1=C(C)NC(C)=C(C(=O)OCCN(C)Cc2ccccc2)C1c1cccc([N+](=O)[O-])c1` (stereo not drawn) [Nicardipine] (38.7597 µM), the “fraction of cells in G1 phase” value was determined as 0.5.

As to `O=C1CC2(CCCC2)CC(=O)N1CCCCN1CCN(c2ncccn2)CC1` [Buspirone HCl] (51.8789 µM), the “fraction of cells in G1 phase” value came out at 0.499. For `NCCCC[C@H](N[C@@H](CCc1ccccc1)C(=O)O)C(=O)N1CCC[C@H]1C(=O)O` [Lisinopril] (49.322 µM), the “fraction of cells in G1 phase” value was 0.502. With `O=C(O)CCCc1ccccc1` [Sodium phenylbutyrate] (107.418 µM), the “fraction of cells in G1 phase” value was found to be 0.491. The value for `Clc1ccc2nsnc2c1NC1=NCCN1` [Tizanidine HCl] (78.8287 µM) was 0.504; that for `COc1ccc(C(=O)NCc2ccc(OCCN(C)C)cc2)cc1OC` [Itopride HCl] (55.7972 µM) was 0.501; that for `Cn1c(=O)c2c(ncn2CC2OCCO2)n(C)c1=O` [Doxofylline] (75.1149 µM) was 0.465.

Consider `CC12CC3CC(C)(C1)CC(N)(C3)C2` [Memantine HCl] (111.54 µM), for which the “fraction of cells in G1 phase” value was determined as 0.532. The value for `Nc1ccn([C@@H]2O[C@H](CO)[C@@H](O)[C@@H]2O)c(=O)n1` [Cytarabine] (82.2297 µM) was 0.477; that for `CC(C)C[C@H](NC(=O)[C@H](Cc1ccccc1)NC(=O)c1cnccn1)B(O)O` [Bortezomib] (52.0499 µM) was 0.4.

As to `CN/C(=N\CCSCc1nc[nH]c1C)NC#N` [Cimetidine] (79.2571 µM), the “fraction of cells in G1 phase” value is 0.5. The value for `N#Cc1ccc(C(c2ccc(C#N)cc2)n2cncn2)cc1` [Letrozole] (70.099 µM) was 0.519; that for `COc1ccc2[nH]c([S+]([O-])Cc3ncc(C)c(OC)c3C)nc2n1` (stereo not drawn) [Tenatoprazole] (57.7349 µM) was 0.486.

As to `CC1=Nc2ccc(Cl)cc2S(=O)(=O)N1` [Diazoxide] (86.7024 µM), the “fraction of cells in G1 phase” value turned out to be 0.516.

`COc1ccc2[nH]cc(CCNC(C)=O)c2c1` [Melatonin] (86.1012 µM): the “fraction of cells in G1 phase” value is 0.529. Regarding `CN(C)c1ccc(O)c2c1C[C@H]1C[C@H]3[C@H](N(C)C)C(=O)C(C(N)=O)=C(O)[C@@]3(O)C(=O)C1=C2O` [Minocycline HCl] (43.717 µM), the “fraction of cells in G1 phase” value amounted to 0.51.

As to `OCc1cc(C(O)CNCCCCCCOCCCCc2ccccc2)ccc1O` (stereo not drawn) [Salmeterol] (48.1257 µM), the “fraction of cells in G1 phase” value came out at 0.472. Next, `NC[C@H]1CC[C@H](C(=O)O)CC1` [Tranexamic acid] (127.226 µM): 0.504; `CC(C(=O)O)c1ccc(-c2ccccc2)c(F)c1` (stereo not drawn) [Flurbiprofen] (81.8773 µM): 0.524. Next, `CN(C)CCC=C1c2ccccc2CCc2ccccc21` [Amitriptyline HCl] (63.7146 µM): 0.418.

Consider `CC#C[C@]1(O)CC[C@H]2[C@@H]3CCC4=CC(=O)CCC4=C3[C@@H](c3ccc(N(C)C)cc3)C[C@@]21C` [Mifepristone] (46.5541 µM), for which the “fraction of cells in G1 phase” value was 0.469.

`CS(=O)(=O)CCNCc1ccc(-c2ccc3ncnc(Nc4ccc(OCc5cccc(F)c5)c(Cl)c4)c3c2)o1` [Lapatinib] (34.4192 µM): the “fraction of cells in G1 phase” value came out at 0.565. Next, `CC1CNc2c(cccc2S(=O)(=O)N[C@@H](CCCNC(=N)N)C(=O)N2CC[C@@H](C)C[C@@H]2C(=O)O)C1` (stereo partly drawn) [Argatroban] (39.3202 µM): 0.487; `CCCc1nc(C)c2c(=O)nc(-c3cc(S(=O)(=O)N4CCN(CC)CC4)ccc3OCC)[nH]n12` [Vardenafil] (40.9322 µM): 0.511. The value for `C[C@]12CC[C@@H]3c4ccc(O)cc4CC[C@H]3[C@@H]1C[C@@H](O)[C@@H]2O` [Estriol] (69.3505 µM) was 0.535. Next, `CCN(CC)CCNC(=O)c1ccc(N)cc1` [Procainamide] (73.5835 µM): 0.494; `CO/N=C(\C(=O)N[C@@H]1C(=O)N2C(C(=O)[O-])=C(C[N+]3(C)CCCC3)CS[C@H]12)c1csc(N)n1` [Cefepime] (41.6174 µM): 0.504.

With `O=C(O)C(=O)O.[NH-][C@@H]1CCCC[C@H]1[NH-].[Pt+2]` [Oxaliplatin] (50.3396 µM), the “fraction of cells in G1 phase” value was determined as 0.493. Next, `CC(=O)Oc1ccc(C(c2ccc(OC(C)=O)cc2)c2ccccn2)cc1` [Bisacodyl] (55.3402 µM): 0.499. The value for `COC(=O)N/N=C/c1c[n+]([O-])c2ccccc2[n+]1[O-]` [Carbadox] (76.2699 µM) was 0.414; that for `C[C@@H]1C(=O)O[C@H]2C[C@@]34[C@H]5C[C@@H](C(C)(C)C)[C@]36[C@@H](OC(=O)[C@@H]6O)O[C@@]4(C(=O)O5)[C@]21O` [Ginkgolide a] (48.9705 µM) was 0.512; that for `CCn1cc(C(=O)O)c(=O)c2cc(F)c(N3CCNC(C)C3)c(F)c21` (stereo not drawn) [Lomefloxacin HCl] (56.9223 µM) was 0.489.

As for `NC(=O)OCC(COC(N)=O)c1ccccc1` [Felbamate] (83.9631 µM), the “fraction of cells in G1 phase” value turned out to be 0.505. On to `CO/N=C(\C(=O)N[C@@H]1C(=O)N2C(C(=O)O)=C(COC(C)=O)CS[C@H]12)c1csc(N)n1` [Cefotaxime acid] (43.9106 µM), for which the “fraction of cells in G1 phase” value came to 0.485. The value for `O=C(O)CCC(=O)c1ccc(-c2ccccc2)cc1` [Fenbufen] (78.6509 µM) was 0.572; that for `CCN(CC)C(=O)/C(C#N)=C/c1cc(O)c(O)c([N+](=O)[O-])c1` [Entacapone] (65.5109 µM) was 0.508.

Values taken from the supplement of paper PMC3342239.
